As a reminder, the inhibition is the drop in the measured response relative to a control, in per cent.

Assay [1] addresses Protein kinase C gamma type (Homo sapiens) (UniProt P05129). The conditions noted are these: at 1 µM.
Assay [2] concerns the target T1, Protein kinase C iota type (Homo sapiens) (UniProt P41743).
T1 sequence (whole entry): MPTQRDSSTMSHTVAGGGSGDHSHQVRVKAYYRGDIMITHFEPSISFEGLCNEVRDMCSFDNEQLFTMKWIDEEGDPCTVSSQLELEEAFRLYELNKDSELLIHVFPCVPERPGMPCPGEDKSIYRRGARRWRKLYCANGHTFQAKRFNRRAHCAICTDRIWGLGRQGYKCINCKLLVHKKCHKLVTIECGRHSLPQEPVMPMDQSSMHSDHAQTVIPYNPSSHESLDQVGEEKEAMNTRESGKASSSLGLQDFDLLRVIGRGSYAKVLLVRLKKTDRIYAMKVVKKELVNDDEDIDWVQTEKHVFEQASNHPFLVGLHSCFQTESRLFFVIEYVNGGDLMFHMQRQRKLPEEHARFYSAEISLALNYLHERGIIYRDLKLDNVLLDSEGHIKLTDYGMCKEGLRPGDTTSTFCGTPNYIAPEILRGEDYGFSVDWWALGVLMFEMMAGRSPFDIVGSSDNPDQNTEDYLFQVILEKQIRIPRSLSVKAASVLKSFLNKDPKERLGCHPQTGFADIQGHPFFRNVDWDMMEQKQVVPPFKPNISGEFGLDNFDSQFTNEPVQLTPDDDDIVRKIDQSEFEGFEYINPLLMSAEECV
To be noted: at 0.1 µM.

Assay [3] deals with T1, Protein kinase C iota type (Homo sapiens). To be noted: at 1 µM.
Assay [4] has as its target Protein kinase C theta type (Homo sapiens) (UniProt Q04759). The conditions noted are these: at 0.1 µM.
Assay [5] shares this target. The conditions noted are these: at 1 µM.
The target of assay [6] is Protein kinase C beta type (Homo sapiens) (UniProt P05771). The conditions noted are these: at 0.1 µM.
Protein kinase C beta type (Homo sapiens), sequence (P05771 2-671 limits assumed): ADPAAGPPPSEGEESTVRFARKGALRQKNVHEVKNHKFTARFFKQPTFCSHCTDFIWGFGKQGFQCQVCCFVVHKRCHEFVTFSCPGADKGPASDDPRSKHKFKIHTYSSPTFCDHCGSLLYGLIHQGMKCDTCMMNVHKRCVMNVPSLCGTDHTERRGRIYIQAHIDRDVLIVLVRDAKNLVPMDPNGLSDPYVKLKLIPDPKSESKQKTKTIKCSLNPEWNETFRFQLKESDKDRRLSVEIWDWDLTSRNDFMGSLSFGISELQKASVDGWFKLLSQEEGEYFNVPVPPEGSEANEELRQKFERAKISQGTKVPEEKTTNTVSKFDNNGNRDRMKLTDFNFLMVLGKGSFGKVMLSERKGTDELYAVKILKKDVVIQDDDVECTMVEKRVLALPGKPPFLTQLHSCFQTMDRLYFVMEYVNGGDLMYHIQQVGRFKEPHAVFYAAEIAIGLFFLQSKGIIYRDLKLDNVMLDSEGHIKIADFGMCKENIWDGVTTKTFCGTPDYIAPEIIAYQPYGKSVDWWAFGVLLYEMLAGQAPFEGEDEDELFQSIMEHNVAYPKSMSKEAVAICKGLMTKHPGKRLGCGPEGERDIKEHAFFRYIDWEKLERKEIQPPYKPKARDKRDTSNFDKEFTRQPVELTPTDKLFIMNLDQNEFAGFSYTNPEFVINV
Assay [7] has the same target. The conditions noted are these: at 1 µM.
The target in assay [8] is T2, Serine/threonine-protein kinase D1 (Homo sapiens) (UniProt Q15139).
T2 sequence (whole entry): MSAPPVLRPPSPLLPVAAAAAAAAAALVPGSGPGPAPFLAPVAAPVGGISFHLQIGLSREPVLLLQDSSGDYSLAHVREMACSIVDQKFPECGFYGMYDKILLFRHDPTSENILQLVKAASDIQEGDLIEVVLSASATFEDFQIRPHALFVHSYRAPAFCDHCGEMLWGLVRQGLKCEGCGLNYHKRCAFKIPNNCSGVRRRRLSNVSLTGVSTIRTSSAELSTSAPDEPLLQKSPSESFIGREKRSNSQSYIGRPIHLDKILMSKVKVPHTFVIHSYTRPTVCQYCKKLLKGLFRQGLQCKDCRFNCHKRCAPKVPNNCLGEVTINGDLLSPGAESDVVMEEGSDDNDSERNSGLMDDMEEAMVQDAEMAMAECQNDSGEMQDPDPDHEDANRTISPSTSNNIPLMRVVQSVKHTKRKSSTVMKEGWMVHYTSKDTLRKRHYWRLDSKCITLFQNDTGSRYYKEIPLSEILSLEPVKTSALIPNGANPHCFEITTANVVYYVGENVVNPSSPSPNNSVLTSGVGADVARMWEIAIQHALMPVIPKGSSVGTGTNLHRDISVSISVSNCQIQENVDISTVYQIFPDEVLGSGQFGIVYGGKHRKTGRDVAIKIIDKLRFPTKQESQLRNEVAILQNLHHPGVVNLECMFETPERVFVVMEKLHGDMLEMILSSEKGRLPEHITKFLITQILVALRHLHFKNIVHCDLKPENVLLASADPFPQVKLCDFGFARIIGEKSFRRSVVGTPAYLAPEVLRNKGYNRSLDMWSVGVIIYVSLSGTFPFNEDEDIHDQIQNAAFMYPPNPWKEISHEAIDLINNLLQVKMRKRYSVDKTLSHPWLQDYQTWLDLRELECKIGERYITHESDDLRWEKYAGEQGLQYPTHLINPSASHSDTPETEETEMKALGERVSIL
The conditions noted are these: at 0.1 µM.

Assay [9] concerns the target T2, Serine/threonine-protein kinase D1 (Homo sapiens). The conditions noted are these: at 1 µM.
The target in assay [10] is T3, Serine/threonine-protein kinase D2 (Homo sapiens) (UniProt Q9BZL6).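 Also: reported percent inhibition values are means, part of the GSK PKIS kinase panel screen.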
T3 sequence (whole entry): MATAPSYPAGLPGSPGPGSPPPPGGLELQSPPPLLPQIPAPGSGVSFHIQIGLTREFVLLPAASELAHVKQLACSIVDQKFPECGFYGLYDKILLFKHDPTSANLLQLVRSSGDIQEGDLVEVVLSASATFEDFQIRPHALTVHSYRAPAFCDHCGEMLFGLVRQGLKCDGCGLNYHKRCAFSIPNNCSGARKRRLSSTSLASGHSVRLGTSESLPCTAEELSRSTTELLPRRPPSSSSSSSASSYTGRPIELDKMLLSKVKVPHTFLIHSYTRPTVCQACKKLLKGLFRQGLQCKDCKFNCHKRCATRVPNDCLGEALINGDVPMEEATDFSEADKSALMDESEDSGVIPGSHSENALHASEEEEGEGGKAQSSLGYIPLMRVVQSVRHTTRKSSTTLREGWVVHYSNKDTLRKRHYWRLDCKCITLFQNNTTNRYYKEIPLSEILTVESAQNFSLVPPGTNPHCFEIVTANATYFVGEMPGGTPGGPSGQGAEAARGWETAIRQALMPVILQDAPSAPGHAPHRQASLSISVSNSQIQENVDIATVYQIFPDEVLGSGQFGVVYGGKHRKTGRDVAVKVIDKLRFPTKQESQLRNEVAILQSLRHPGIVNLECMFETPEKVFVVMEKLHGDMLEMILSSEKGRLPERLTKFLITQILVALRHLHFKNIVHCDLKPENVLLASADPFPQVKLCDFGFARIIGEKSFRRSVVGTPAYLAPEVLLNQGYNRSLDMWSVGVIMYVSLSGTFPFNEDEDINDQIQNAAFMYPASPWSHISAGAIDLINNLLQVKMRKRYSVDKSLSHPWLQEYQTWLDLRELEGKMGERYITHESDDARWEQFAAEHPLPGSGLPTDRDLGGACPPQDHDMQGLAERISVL
To be noted: at 0.1 µM.

Protein kinase C theta type (Homo sapiens), sequence (Q04759 whole entry, looked up): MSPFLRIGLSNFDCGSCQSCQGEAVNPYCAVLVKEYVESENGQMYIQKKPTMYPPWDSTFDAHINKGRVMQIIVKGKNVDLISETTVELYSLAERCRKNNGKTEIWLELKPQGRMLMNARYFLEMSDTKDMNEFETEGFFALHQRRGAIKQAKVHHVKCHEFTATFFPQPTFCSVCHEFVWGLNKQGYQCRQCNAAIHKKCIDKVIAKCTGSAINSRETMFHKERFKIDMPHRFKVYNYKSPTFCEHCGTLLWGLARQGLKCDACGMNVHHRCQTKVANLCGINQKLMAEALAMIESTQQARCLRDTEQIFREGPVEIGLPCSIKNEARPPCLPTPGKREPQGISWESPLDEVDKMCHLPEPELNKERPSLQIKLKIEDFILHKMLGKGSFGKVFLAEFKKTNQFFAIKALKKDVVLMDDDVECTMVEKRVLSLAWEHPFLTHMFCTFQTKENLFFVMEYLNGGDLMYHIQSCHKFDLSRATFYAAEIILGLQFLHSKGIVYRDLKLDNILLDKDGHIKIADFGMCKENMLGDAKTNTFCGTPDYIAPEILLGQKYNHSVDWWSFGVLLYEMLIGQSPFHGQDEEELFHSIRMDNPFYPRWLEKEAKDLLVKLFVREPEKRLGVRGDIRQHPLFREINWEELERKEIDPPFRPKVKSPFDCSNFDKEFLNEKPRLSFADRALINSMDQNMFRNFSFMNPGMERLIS

Consider `CCn1c(-c2nonc2N)nc2cncc(C(=O)N3CC[C@H](N)C3)c21`, for which the inhibition turned out to be 41.1% in assay [1]; 8.94% in assay [2]; 40% in assay [3]; 5.26% in assay [4]; 23.8% in assay [5]; 11.4% in assay [6]. The inhibition in [7] worked out at 45.6%; in assay [8], 4.56%; in assay [9], 9.27%; in assay [10], 6.65%.

For `CC1=C(C(=O)Nc2ccc3[nH]ncc3c2)C(c2ccc(Cl)c(Cl)c2)CC(=O)N1` (stereo not given), the inhibition in [1] is -2.08%; in assay [2], 0.23%; in [3] it was -0.03%; in [4] it was 0.6%; in [5], 5.07%; in [6], 0.17%. The inhibition in assay [7] stood at 0.61%; in assay [8], 0.89%; in assay [9], 4.46%; in assay [10], 1.41%.

Regarding `CNC(=O)c1cncc(/C=C/c2c(Cl)cccc2Cl)c1`, the inhibition in [1] was 1.44%; in assay [2], 0.96%; in [3] it was 0.96%; in assay [4], 1.94%; in assay [5] it was 1.94%; in [6], 0.86%. The inhibition in [7] was 1.27%; in assay [8], 2.34%; in [9] it was 5%; in assay [10], 1.54%.

As to `CN1CCC(C(=O)Nc2n[nH]c3nnc(-c4ccccc4)cc23)CC1`, the inhibition in assay [1] was determined as 5.3%; in assay [2], 2.28%; in assay [3] it was 0.85%; in assay [4], 2.64%; in assay [5] it was 3.84%; in [6], 1.32%. Further, the inhibition stood at 1.6% in assay [7], 5.4% in assay [8], 6.32% in [9] and 4.78% in [10].

With `CCn1c(-c2nonc2N)nc2c(C#CC(C)(C)O)nc(OC[C@@H](N)c3ccccc3)cc21`, the inhibition in assay [1] was 45.3%; in [2], 1.26%; in [3], 0.8%; in [4] it was 11.9%; in [5], 52.5%; in [6], 3.74%. Further, the inhibition in [7] was 23.1%; in assay [8], -0.47%; in assay [9] it was 9.57%; in assay [10], -0.26%.

`COC(=O)Nc1nc2cc(Oc3ccc(NC(=O)Nc4cccc(C(=O)O)c4)cc3)ccc2[nH]1`: the inhibition in assay [1] is -0.24%; in assay [2], 0.47%; in [3], -1.28%; in assay [4] it was 0.18%; in assay [5] it was 2.02%; in assay [6] it was -0.5%. For the same compound, the inhibition in assay [7] is 0.44%; in assay [8] it was -1.35%; in assay [9], -1.96%; in [10], -3.05%.

For `O=C1NC(=O)C(c2cccc(Cl)c2)=C1Nc1ccc(O)c(Cl)c1`, the inhibition in assay [1] was 0.01%; in [2] it was -1.41%; in [3], 0.5%; in [4], 0%; in assay [5] it was 4.79%; in assay [6] it was 0.56%. Further, the inhibition in assay [7] worked out at 8.45%; in assay [8], 0.15%; in [9] it was 1.38%; in [10], 0.62%.

In the case of `CCn1c(-c2nonc2N)nc2ccncc21`, the inhibition in assay [1] is 4.26%; in assay [2], 0.76%; in assay [3], 1.92%; in assay [4], -0.28%; in assay [5] it was 0%; in assay [6] it was -0.19%. Besides, the inhibition in assay [7] is 0.57%; in assay [8], 1.02%; in [9], 3.26%; in assay [10] it was 1.34%.

With `COc1ccccc1Nc1ncc(-c2ccccc2)o1`, the inhibition turned out to be 3.53% in assay [1]; 3.88% in [2]; 3.75% in [3]; 3.4% in assay [4]; 3.02% in assay [5]; 1.12% in assay [6]. The inhibition came out at 1.8% in [7], 4.01% in assay [8], 5.46% in assay [9] and 3.84% in [10].

Turning to `Nc1ncnc2occ(-c3ccc(NC(=O)Nc4cccc(C(F)(F)F)c4)cc3)c12`, the inhibition in assay [1] stood at 2.18%; in assay [2] it was 3.47%; in assay [3], 3.34%; in assay [4] it was 2.55%; in assay [5], 2.66%; in assay [6], 1.71%. The inhibition in [7] amounted to 2.2%; in assay [8] it was 5.29%; in assay [9] it was 7.85%; in [10], 5.02%.

For `COC(=O)Nc1nc2cc(Oc3cccc(NC(=O)Nc4cc(C(F)(F)F)ccc4F)c3)ccc2[nH]1`, the inhibition in assay [1] is 2.09%; in assay [2] it was -0.71%; in assay [3], -0.55%; in [4], -0.27%; in [5] it was -0.91%; in [6], 3.01%. The inhibition was 1.79% in assay [7], 0.22% in assay [8], 1.03% in [9] and 0.66% in [10].

Turning to `NS(=O)(=O)c1ccc(N/N=C2\C(=O)Nc3ccc(C(=O)NCCc4c[nH]cn4)cc32)cc1`, the inhibition is 5.55% in assay [1]; 2.26% in assay [2]; 2.34% in [3]; 2.03% in assay [4]; 3.63% in assay [5]; 1.05% in [6]. Further, the inhibition in [7] came to 2.48%; in [8] it was 6.28%; in [9] it was 34.4%; in assay [10], 5.45%.

As for `NCc1ccc(-c2nc(-c3ccc(Cl)c(O)c3)c(-c3ccncc3)[nH]2)cc1`, the inhibition in assay [1] was 0.42%; in [2] it was -0.2%; in [3], -0.02%; in assay [4], -0.02%; in [5], -0.18%; in assay [6] it was 0.76%. Also, the inhibition in assay [7] worked out at 10.8%; in [8], 0.78%; in assay [9], 2.64%; in assay [10], 1.57%.

For the compound `Nc1nc(-c2ccccn2)c(-c2ccc3ncccc3n2)s1`, the inhibition was 4.9% in [1]; 2.73% in assay [2]; 1.17% in assay [3]; 2.24% in assay [4]; 3.34% in [5]; -0.19% in [6]. Moreover, the inhibition in [7] came out at 0.88%; in [8] it was 2.38%; in [9] it was 4.64%; in [10] it was 2.92%.

Turning to `COc1cc2ncn(-c3cc(OCc4ccccc4Cl)c(C(N)=O)s3)c2cc1OC`, the inhibition in [1] is 2.36%; in assay [2], 1.15%; in [3], 0.82%; in assay [4], -0.26%; in assay [5], 0.66%; in [6], 0.93%. For the same compound, the inhibition in assay [7] is 0.76%; in assay [8], 0.01%; in [9], 0.57%; in assay [10], -0.54%.

`CCCN1CCC(Oc2cc(Nc3nc(Nc4cccc(F)c4C(N)=O)c4cc[nH]c4n3)c(OC)cc2Cl)CC1`: the inhibition was determined as 14.8% in assay [1]; 1.04% in assay [2]; 1.06% in [3]; 1.35% in [4]; 7.05% in [5]; 1.2% in assay [6]. Also, the inhibition is 4.52% in [7], 0.11% in [8], 7.94% in assay [9] and -0.33% in assay [10].

In the case of `Cc1nnc(-c2ccc(C)c(-c3ccc(C(=O)Nc4cccc(C#N)c4)cc3)c2)o1`, the inhibition in assay [1] is 5.13%; in assay [2], -0.73%; in assay [3], -1.05%; in assay [4], 1%; in [5], 1.47%; in assay [6] it was 1.09%. In addition, the inhibition in assay [7] came out at 1.38%; in assay [8] it was 4.29%; in assay [9], 4.48%; in assay [10], 2.17%.

These data come from ChEMBL document CHEMBL1961873, “Compounds: GSK PKIS; Assays: Nanosyn kinase panel” (2012).
